Test [1] is described as follows: Human pregnane X receptor (PXR) small molecule agonists, qHTS cell viability counter screen (AID 1346977). Note: nearly all actives have a fitted effect of over 50% in size. The method in brief:
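PXR-Luc HepG2 cells (2,000/well, 5% charcoal-stripped FBS) preincubated 5 hr, then exposed to compounds 24 hr at 37 C. Viability read in the same wells by CellTiter-Fluor fluorescence, reagent added at 23 hr, 1 hr incubation.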
(Quantitative high-throughput screening tests each substance at several concentrations.)

A short description of test [2]: Caspase-3/7 induction in CHO-K1 cells by small molecules, qHTS cell viability counter screen (AID 1346979). Note: nearly all actives have a fitted effect of over 35% in size. Put shortly:
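Wild-type CHO-K1 cells (1,500/well) treated with compound after 5 h plating; after 16 h at 37C, viability read as CellTiter-Fluor fluorescence following 1 h reagent incubation, in the same wells as the caspase read.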

Test [3] is described as follows: Caspase-3/7 induction in CHO-K1 cells by small molecules, qHTS assay (AID 1346980). Note: nearly all actives have a fitted effect of over 15% in size. Put shortly:
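Luminescent Caspase-Glo 3/7 read (30min, room temperature) quantified apoptosis induction. Cells were wild-type CHO-K1, treated with compound for 17hr at 37 C and 5% CO2.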

In test [4] the target is Nuclear receptor subfamily 1 group I member 2 (Rattus norvegicus) (UniProt Q9R1A7). Description: Rat pregnane X receptor (rPXR) activation by small molecules, qHTS assay (AID 1346983). Note: nearly all actives have a fitted effect of over 20% in size. As to conditions: rPXR luciferase reporter cells, One-Glo luminescence, 24 h; max activation: stronger effect = higher value. Put shortly:
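Luminescent readout (One-Glo luciferase, 30 min room temperature) followed 24 hr compound treatment at 37 C of rPXR cells plated 2,000 per well and preincubated 5hr; qHTS format with compounds delivered in DMSO.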

Test [5] concerns the target Nuclear receptor subfamily 1 group I member 2 (Homo sapiens) (UniProt O75469). Description: CYP3A4 induction through human pregnane X receptor (PXR) by small molecules, qHTS assay (AID 1346984). Note: nearly all actives have a fitted effect of over 40% in size. The method in brief:
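qHTS, concentration-response format: HepG2 DPX-2 line, PXR/CYP3A4-luc. Exposure 24 h, 37C. Substrate Luciferin-IPA 3uM final, 3 h. Detection One-Glo, 30 min RT.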

Test [6] shares this target. Description: Human pregnane X receptor (PXR) activation by small molecules, qHTS assay (AID 1346985). Note: nearly all actives have a fitted effect of over 40% in size. The method in brief: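 DPX-2 cells (HepG2 co-transfected with a PXR response element and a CYP3A4-promoter luciferase construct) were seeded at 2,000 per well, rested 5 hr at 37C, then exposed to DMSO-dissolved compounds for 24 hr. Activation was read as luciferase luminescence.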

Test [7] deals with Cytochrome P450 2D6 (Homo sapiens) (UniProt P10635). Description: Cytochrome P450 Family 2 Subfamily D Member 6 (CYP2D6) small molecule antagonists: luciferase reporter qHTS assay (AID 1671196). For activity change, negative = inhibition: series mostly up to about 120 µM. Note: nearly all actives have a fitted effect of over 50% in size. Note: potency is the fitted concentration of half-maximal effect. The method in brief: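 Luminescence (RLU), read 20 min after detection reagent, indicated CYP2D6 conversion of proluciferin to luciferin during a 1 h NADPH-dependent reaction at room temperature.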
Chain of Cytochrome P450 2D6 (Homo sapiens) (P10635 whole entry, looked up): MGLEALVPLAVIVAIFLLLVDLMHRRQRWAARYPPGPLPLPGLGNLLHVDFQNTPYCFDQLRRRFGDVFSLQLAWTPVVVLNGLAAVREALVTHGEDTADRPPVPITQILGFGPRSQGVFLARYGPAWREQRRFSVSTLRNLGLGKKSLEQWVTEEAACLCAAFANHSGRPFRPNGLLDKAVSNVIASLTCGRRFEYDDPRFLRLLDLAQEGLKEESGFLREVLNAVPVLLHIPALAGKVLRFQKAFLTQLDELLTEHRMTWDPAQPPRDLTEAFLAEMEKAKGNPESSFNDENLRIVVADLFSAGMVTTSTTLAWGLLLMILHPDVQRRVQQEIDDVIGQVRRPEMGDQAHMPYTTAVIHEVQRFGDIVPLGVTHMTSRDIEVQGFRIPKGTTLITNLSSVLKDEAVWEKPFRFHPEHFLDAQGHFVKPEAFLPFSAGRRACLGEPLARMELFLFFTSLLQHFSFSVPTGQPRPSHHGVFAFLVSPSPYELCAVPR

Test [8] concerns the target Cytochrome P450 2C19 (Homo sapiens) (UniProt P33261). Description: Cytochrome P450 Family 2 Subfamily C Member 19 (CYP2C19) small molecule antagonists: luciferase reporter qHTS assay (AID 1671197). Note: series mostly up to about 120 µM; nearly all actives have a fitted effect of over 65% in size. The method in brief: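 P450-Glo CYP2C19 screening system; proluciferin substrate; DMSO compound stocks; 10 min RT preincubation; NADPH regeneration, 1 h at 37C; luciferin detection reagent, 20 min RT; luminescence as RLU.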
In general terms: Reporter assays use an easily measured gene product as a stand-in for the process of interest.

The target of test [9] is Cytochrome P450 2C9 (Homo sapiens) (UniProt P11712). Description: Cytochrome P450 Family 2 Subfamily C Member 9 (CYP2C9) small molecule antagonists: luciferase reporter qHTS assay (AID 1671198). Note: series mostly up to about 120 µM; nearly all actives have a fitted effect of over 50% in size. The method in brief:
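Enzyme-substrate mix preincubated with compound 10 min at room temperature; reaction started with NADPH regeneration solution, 1 h 37C. Luminescent luciferin product read after 20 min detection reagent.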

For test [10], the target named is Cytochrome P450 1A2 (Homo sapiens) (UniProt P05177). Description: Cytochrome P450 Family 1 Subfamily A Member 2 (CYP1A2) small molecule antagonists: luciferase reporter qHTS assay (AID 1671199). For activity change, negative = inhibition: series mostly up to about 120 µM. Note: nearly all actives have a fitted effect of over 50% in size. Note: potency is the fitted concentration of half-maximal effect. The method in brief: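 CYP1A2 turnover of a luminogenic substrate was quantified after 1 h with NADPH regeneration at room temperature. Furafylline served as positive control.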
Chain of Cytochrome P450 1A2 (Homo sapiens) (P05177 whole entry, looked up): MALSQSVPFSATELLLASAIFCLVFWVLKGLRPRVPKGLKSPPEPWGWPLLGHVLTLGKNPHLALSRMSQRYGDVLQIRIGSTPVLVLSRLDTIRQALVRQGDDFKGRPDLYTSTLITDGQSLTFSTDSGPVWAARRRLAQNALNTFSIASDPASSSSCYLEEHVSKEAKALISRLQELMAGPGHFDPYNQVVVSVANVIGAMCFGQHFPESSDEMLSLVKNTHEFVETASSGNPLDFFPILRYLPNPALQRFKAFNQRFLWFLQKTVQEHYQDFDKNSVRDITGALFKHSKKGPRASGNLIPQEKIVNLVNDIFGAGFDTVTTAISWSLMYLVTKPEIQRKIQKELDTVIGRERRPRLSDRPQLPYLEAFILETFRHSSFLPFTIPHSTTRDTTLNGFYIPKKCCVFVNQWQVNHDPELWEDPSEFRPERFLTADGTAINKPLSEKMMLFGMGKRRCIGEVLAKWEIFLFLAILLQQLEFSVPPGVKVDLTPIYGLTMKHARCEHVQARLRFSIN

Test [11] deals with Voltage-gated inwardly rectifying potassium channel KCNH2 (Homo sapiens) (UniProt Q12809). Description: Human Ether-a-go-go-Related Gene (hERG) channel small molecule antagonists: fluorescence cell-based qHTS assay (AID 1671200). Put shortly:
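hERG-U2OS cells plated overnight at 37 C, loaded with FluxOR II dye 1 h at RT in dark; after 10 min, thallium stimulus added. Fluorescence (480/540 nm) read kinetically for 2 min at 1 s intervals.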
Background: The hERG channel carries a current that helps repolarise heart muscle cells.

Test [12] concerns the target Cytochrome P450 3A4 (Homo sapiens) (UniProt P08684). Description: Cytochrome P450 Family 3 Subfamily A Member 4 (CYP3A4) small molecule antagonists: luciferase reporter qHTS assay (AID 1671201). Put shortly: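 P450-Glo CYP3A4 luminescent assay: compounds preincubated 10 min at room temperature with enzyme and proluciferin substrate, NADPH regeneration added, 1 h room-temperature reaction, stopped with luciferin detection reagent; luminescence read after 20 min. Ketoconazole positive control.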

A short description of test [13]: Caspase-3/7 induction in HepG2 cells by small molecules, qHTS cell viability counter screen (AID 1346981). Note: series mostly up to about 92 µM; nearly all actives have a fitted effect of over 30% in size. Put shortly:
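Multiplexed with the caspase-3/7 assay: HepG2 cells, 16 hr compound treatment, CellTiter-Fluor viability detection by fluorescence.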

The target in test [14] is Nuclear receptor subfamily 1 group I member 2 (Homo sapiens) (UniProt O75469). Description: Human pregnane X receptor (PXR) small molecule agonists, qHTS assay (AID 1346982). Note: nearly all actives have a fitted effect of over 35% in size. Note: potency is the fitted concentration of half-maximal effect. The method in brief: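 We seeded PXR-Luc HepG2 cells in assay medium containing 5% charcoal-stripped FBS, added compounds 5 hr later, incubated 24 hr, and read luminescence with ONE-Glo reagent.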
Chain of Nuclear receptor subfamily 1 group I member 2 (Homo sapiens) (O75469 whole entry, looked up): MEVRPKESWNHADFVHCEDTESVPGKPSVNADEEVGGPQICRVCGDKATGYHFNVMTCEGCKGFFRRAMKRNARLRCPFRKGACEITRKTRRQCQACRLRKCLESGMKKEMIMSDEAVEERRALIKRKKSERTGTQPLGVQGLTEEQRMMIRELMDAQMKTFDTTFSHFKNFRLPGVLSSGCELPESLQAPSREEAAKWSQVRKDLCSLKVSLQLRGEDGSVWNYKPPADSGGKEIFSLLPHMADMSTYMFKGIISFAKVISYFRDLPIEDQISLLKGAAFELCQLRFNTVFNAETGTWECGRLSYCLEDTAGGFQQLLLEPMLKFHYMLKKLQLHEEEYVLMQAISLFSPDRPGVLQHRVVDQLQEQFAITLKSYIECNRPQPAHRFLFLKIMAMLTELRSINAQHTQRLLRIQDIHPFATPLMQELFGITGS

Test [15] can be described thus: Caspase-3/7 induction in HepG2 cells by small molecules, qHTS assay (AID 1346978). Note: nearly all actives have a fitted effect of over 15% in size. Put shortly:
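Caspase-3/7 induction was measured by Caspase-Glo 3/7 luminescence (30 min, room temperature) after a 17 hr compound exposure of wild-type HepG2 cells seeded at 2,000 per well and pre-incubated 5 hr.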

The values that follow come from PubChem BioAssay (Tox21).

A number with no mark means an inactive call. Results filed as inconclusive are left out. Activity calls are given as the source filed them. Calls come from the whole dose curve; as a rule, active = well fitted curve in the direction sought with a large enough effect in the repeat runs; inconclusive = weak or mixed curves; inactive = no such curve, though single readings can be large; an effect the other way counts as inactive or inconclusive.
% is set by controls: 0 for no effect and ±100 for the full control effect.

Chain of Nuclear receptor subfamily 1 group I member 2 (Rattus norvegicus) (Q9R1A7 whole entry, looked up): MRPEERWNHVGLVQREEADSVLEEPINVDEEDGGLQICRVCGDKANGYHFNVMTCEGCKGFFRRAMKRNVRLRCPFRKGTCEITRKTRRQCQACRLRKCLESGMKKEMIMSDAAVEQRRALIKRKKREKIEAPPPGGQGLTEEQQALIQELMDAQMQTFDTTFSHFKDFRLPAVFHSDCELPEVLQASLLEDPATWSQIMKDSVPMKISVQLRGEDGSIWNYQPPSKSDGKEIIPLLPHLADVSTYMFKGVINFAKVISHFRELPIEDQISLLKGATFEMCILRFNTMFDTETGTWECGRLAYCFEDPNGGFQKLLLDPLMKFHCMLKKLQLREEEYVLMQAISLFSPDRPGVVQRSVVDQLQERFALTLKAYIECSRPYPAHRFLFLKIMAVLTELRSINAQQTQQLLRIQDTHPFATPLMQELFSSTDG
Chain of Cytochrome P450 3A4 (Homo sapiens) (P08684 whole entry, looked up): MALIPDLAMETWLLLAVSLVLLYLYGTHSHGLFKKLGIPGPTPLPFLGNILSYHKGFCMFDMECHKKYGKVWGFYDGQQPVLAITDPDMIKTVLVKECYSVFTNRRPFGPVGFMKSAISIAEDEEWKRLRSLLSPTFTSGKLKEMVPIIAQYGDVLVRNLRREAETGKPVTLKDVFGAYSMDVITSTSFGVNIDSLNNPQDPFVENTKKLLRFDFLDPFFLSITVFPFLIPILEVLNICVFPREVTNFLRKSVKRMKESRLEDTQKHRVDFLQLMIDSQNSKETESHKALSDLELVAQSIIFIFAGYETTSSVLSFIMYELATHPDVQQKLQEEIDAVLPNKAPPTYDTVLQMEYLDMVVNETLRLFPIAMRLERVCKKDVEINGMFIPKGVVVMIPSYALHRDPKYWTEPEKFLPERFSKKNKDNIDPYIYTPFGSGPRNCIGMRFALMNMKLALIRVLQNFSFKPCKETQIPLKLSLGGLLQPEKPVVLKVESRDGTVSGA
Chain of Cytochrome P450 2C19 (Homo sapiens) (P33261 whole entry, looked up): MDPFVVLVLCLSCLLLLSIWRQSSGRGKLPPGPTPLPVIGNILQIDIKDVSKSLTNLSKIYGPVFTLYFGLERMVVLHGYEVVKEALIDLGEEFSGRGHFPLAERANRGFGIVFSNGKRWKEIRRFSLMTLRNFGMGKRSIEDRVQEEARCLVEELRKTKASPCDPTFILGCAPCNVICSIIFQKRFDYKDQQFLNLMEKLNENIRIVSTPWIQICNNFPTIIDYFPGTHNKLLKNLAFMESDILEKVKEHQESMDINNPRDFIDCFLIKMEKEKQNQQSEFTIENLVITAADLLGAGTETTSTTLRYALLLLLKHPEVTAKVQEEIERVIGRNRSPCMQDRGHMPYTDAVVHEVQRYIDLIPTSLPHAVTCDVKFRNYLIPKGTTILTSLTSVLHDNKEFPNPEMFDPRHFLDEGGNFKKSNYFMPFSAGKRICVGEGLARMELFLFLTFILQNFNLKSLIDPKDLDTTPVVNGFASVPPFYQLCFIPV
Chain of Cytochrome P450 2C9 (Homo sapiens) (P11712 whole entry, looked up): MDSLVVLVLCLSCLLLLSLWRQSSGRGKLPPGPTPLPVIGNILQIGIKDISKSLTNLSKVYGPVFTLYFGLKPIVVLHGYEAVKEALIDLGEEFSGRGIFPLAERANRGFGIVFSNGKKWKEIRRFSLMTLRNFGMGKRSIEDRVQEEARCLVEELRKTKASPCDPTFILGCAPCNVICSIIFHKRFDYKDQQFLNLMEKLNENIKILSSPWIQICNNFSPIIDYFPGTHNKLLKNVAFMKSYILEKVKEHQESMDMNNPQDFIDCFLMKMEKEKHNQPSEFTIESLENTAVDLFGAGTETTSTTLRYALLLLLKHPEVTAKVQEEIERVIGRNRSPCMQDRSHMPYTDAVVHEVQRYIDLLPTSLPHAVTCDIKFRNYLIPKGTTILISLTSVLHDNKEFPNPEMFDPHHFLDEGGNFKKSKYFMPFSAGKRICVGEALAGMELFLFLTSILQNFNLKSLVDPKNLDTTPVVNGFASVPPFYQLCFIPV
Chain of Voltage-gated inwardly rectifying potassium channel KCNH2 (Homo sapiens) (Q12809 whole entry, looked up): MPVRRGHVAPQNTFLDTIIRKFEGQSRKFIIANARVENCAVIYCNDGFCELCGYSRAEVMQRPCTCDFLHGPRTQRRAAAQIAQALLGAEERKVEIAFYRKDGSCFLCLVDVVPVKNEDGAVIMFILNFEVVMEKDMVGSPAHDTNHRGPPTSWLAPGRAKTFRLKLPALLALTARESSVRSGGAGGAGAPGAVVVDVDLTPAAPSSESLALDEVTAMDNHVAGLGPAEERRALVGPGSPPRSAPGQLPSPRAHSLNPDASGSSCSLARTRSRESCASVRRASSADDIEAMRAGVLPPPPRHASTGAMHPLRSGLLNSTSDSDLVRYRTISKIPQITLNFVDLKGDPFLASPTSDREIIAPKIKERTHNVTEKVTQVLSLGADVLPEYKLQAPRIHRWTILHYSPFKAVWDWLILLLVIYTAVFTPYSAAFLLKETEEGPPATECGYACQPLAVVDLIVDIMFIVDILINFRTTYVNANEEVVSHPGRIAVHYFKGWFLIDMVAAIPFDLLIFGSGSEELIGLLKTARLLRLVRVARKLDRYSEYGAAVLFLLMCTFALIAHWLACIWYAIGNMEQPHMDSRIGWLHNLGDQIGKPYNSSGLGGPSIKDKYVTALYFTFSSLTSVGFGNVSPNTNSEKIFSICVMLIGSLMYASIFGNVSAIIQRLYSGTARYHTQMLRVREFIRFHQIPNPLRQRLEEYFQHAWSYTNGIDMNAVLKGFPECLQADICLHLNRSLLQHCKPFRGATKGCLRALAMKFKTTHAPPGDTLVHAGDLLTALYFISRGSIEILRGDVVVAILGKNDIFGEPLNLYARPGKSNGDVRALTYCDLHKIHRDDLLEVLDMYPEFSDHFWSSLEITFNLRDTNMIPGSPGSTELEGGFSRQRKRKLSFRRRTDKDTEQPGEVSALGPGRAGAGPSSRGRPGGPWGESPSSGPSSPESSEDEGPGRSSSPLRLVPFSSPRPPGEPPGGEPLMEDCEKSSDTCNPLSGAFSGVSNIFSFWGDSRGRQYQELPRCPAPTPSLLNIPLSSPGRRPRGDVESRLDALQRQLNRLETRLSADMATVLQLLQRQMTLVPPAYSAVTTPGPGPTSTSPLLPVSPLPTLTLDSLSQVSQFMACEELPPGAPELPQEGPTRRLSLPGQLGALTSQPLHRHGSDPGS

Take `O=C(O)CNC(=O)c1ccccc1`: the Potency entry in [1], in test [2], in test [5], in test [6], in test [7] and in test [8] was “inactive” in each case. Further, the Potency entry in test [9], in [10], in [11] and in test [12] was “inactive” each time. Further, the molecule was classed as inactive in test [3]. In addition, the max activation in test [4] is -5.13%.
For the molecule `O=C1NC(=O)C2CC=CCC12` (stereo unspecified), the Potency entry in test [1], in [2], in test [13] and in test [11] was “inactive” in each case. Besides, in test [3], the molecule was classed as inactive.
As to `O=S(=O)(O)c1cccc(S(=O)(=O)O)c1`, the Potency result in test [1], in test [2], in [14], in [7], in test [8] and in test [9] was “inactive” each time. For the same molecule, the Potency result in test [10] and in test [12] was “inactive” in each case. Besides, the result in test [3] was inactive.
Regarding `c1coc(CNc2ncnc3nc[nH]c23)c1`, the call in [15] and in [3] was inactive. Moreover, the Potency result in test [2], in test [13] and in [11] was “inactive” throughout.
In the case of `C=C(C)C(=O)OCC1CCCO1` (stereo unspecified), the Potency result in test [1], in test [2], in test [13], in test [8], in test [9] and in [10] was “inactive” throughout. Moreover, the Potency result in [11] and in test [12] was “inactive” in each case. Also, in [3], the outcome was inactive.
With `Cc1ccccc1N=C(N)N=C(N)N`, the Potency result in test [1], in [2], in [14], in [8], in test [9] and in [10] was “inactive” in each case. Also, the Potency entry in test [11] and in test [12] was “inactive” in each case. Also, in [3], the outcome was inactive. The Potency in test [7] is 7.96 µM (active).
Take `CCN[C@@H]1C[C@H](N)[C@@H](OC2OC(CN)=CCC2N)[C@H](O)[C@H]1O[C@H]1OC[C@](C)(O)[C@H](NC)[C@H]1O` (stereo partly specified): the figures for the activity change, negative = cytotoxicity in [1], in test [2] and in test [13] were 1.73% [at 0.349 µM], 2.16% [at 0.349 µM] and 3.51% [at 0.349 µM], respectively. Besides, in test [3], the caspase-3/7 activation was -0.394% [at 0.349 µM]. In addition, the max activation in test [4] is -4.25%. For the same molecule, the Potency entry in [5] and in [6] was “inactive” in each case. Further, the activity change, negative = inhibition in test [11] was -0.868% [at 0.29 µM].
For `CC1OC1C1CCC2(C)OC2C1` (stereo unspecified), the Potency result in test [1], in [2], in test [13], in [14], in test [7] and in [9] was “inactive” each time. The Potency result in [10] was “inactive”. For the same molecule, the molecule was classed as inactive in [3].
As to `[Ca+2]`, the Potency result in test [1], in [2], in [13], in [8], in test [9] and in test [10] was “inactive” in each case. In addition, the Potency result in test [11] and in [12] was “inactive” throughout. Also, in test [3], the molecule was called inactive. Also, in test [7], the Potency is 35.6 µM (active).
On to `CC(C(=O)O)c1cccc(Oc2ccccc2)c1` (stereo unspecified), for which the Potency entry in test [1], in test [13], in [7], in test [8], in test [10] and in [11] was “inactive” throughout. The Potency entry in [12] is “inactive”. In addition, in test [3], the outcome was inactive. Also, the max activation in test [4] is -0.273%.
Regarding `COc1cccc(OC)c1C(=O)N[C@@H]1C(=O)N2[C@@H]1SC(C)(C)[C@@H]2C(=O)O`, the Potency entry in [1], in test [2], in test [13], in test [5], in [6] and in [7] was “inactive” throughout. The Potency result in test [8], in test [9], in [10] and in test [12] was “inactive” throughout. Further, in test [3], the result was inactive. Also, the max activation in test [4] was -1.79%.
As for `Cc1ccc(C(=O)c2ccc(CC(=O)O)n2C)cc1`, the Potency entry in test [1], in test [2], in test [14], in test [5], in [6] and in test [7] was “inactive” throughout. Moreover, the Potency result in test [8], in [10], in [11] and in test [12] was “inactive” throughout. Besides, the molecule was classed as inactive in test [3]. Besides, the max activation in test [4] was -1.99%.
As to `C[N+](C)(C)CCCCCCCCCC[N+](C)(C)C`, the Potency entry in test [1], in test [2], in [14], in test [5], in [6] and in test [7] was “inactive” in each case. Besides, the Potency result in test [8], in test [9] and in [12] was “inactive” throughout. Further, the result in [3] was inactive. In addition, the max activation in test [4] is -3.83%.
`O=C(O)c1cn(C2CC2)c2cc(N3CCNCC3)c(F)cc2c1=O`: the Potency entry in test [1], in test [2] and in test [13] was “inactive” in each case. Besides, the result in test [3] was inactive. Further, the max activation in test [4] was -1.42%.
`NCCCC[C@H](N[C@@H](CCc1ccccc1)C(=O)O)C(=O)N1CCC[C@H]1C(=O)O`: the Potency result in test [1], in test [2], in test [13], in test [7], in test [8] and in [9] was “inactive” in each case. Further, in test [3], the molecule was called inactive. Moreover, the max activation in [4] is -3.44%.
For `O=C(O)CNC(=O)c1ccc(CO)o1`, the Potency entry in test [1], in [2], in [13], in test [14], in test [8] and in [9] was “inactive” throughout. The Potency entry in test [10], in test [11] and in test [12] was “inactive” each time. Besides, in [3], the molecule was called inactive.
As for `COc1cc(-c2ccc(=O)[nH]n2)ccc1OC(F)F`, the Potency entry in test [1], in test [2], in test [9] and in test [11] was “inactive” throughout. For the same molecule, in [3], the call was inactive. Further, the Potency is 4.73 µM (active) in test [14] and 4.36 µM (active) in test [7].
Regarding `CNCC(O)c1ccc(O)c(O)c1` (stereo unspecified), the Potency result in test [1], in [2], in [13], in test [14] and in test [11] was “inactive” throughout. In addition, in test [3], the molecule was classed as inactive.
With `CCCCCCCCCCCCCCCCCCO`, the Potency result in test [1], in test [2], in test [13], in [5], in test [6] and in [7] was “inactive” in each case. The Potency entry in [8], in test [9], in test [10], in [11] and in [12] was “inactive” in each case. Further, the molecule was called inactive in test [3]. Also, the max activation in test [4] was -0.712%.
For `CN1CCC(=C2c3ccccc3CCc3cccnc32)CC1`, the call in test [15] and in [3] was inactive. Further, the Potency result in [2], in test [13], in [14] and in test [11] was “inactive” throughout.
`COc1cc2c(cc1OC)-c1cc3ccc(OC)c(OC)c3c[n+]1CC2`: the molecule was called inactive in test [15] and in test [3]. For the same molecule, the Potency entry in [14] and in [9] was “inactive” throughout. Besides, the Potency in [7] is 9.02 µM (active); in test [10], 35.9 µM (active).
